Pf growth 96h: P. falciparum growth inhibition at 96 hour, primary screen for plastid delayed-death inhibitors. P. falciparum luciferase reporter growth, 96 h. Potency, µM (titrated, usually from 28.7 µM), for the others: top-dose activity change, negative = inhibition, hits mostly inhibitors. actives 6.9% (n = 320,000); also: potency is read from the fitted curve at half-maximal effect; % is scaled to controls: 0 for no effect and ±100 for the full control effect
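Infected RBCs, 2% Hct / 0.05% parasitemia final; luciferase-reporter P. falciparum; cpd 96 h, 37 C, 5% CO2; luciferase detection reagent; luminescence.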
Pf growth 48h: inhibits P. falciparum growth in the first generation, 48 h. AID 504832. P. falciparum luciferase growth in erythrocytes, 48 h. actives 5.9% (n = 310,000). Potency, µM (titrated, usually from 28.7 µM), inactives show at the top dose activity change, negative = inhibition, actives largely listed as inhibitors; also: potency is read from the fitted curve at half-maximal effect; % is scaled to controls: 0 for no effect and ±100 for the full control effect
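Parasite viability was followed by luminescence of a genomically integrated firefly luciferase. Cultures held 0.1% parasitemia at 2% hematocrit (final), incubated under 5% CO2 at 37 C.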
Cycloheximide cs: counter-screen hit for Shiga toxin inhibitors, cycloheximide | cell reporter, cycloheximide protein synthesis inhibition counterscreen | AID 2314 | actives 12% (n = 300,000) | max response, %; in the data active = max response mostly above about 13%, no sharp cut-off; inactive = mostly below about 14%; also: read at 38.3 µM for the half of the compounds with a filed dose; 0% is about no effect
Shiga toxin inh: inhibitors of Shiga toxin in Vero cells. Vero cells, Shiga toxin protein synthesis inhibition reporter. inhibition, % at 38.7 µM. actives 9.2% (n = 290,000); in the data active = inhibition mostly above about 28%, no sharp cut-off; inactive = mostly below about 43%; also: 0% is about no effect
Active calls of the source: *; ? = inconclusive; . = no result given; + = active, no number; [ ] = remark or other dose. The list is not random: actives were taken first. Their share in the collection is about 21%. Unless noted, calls follow the shape of the dose curve; as a rule, active = well fitted inhibition curve with a large enough effect; inconclusive = small, poorly fitted or top-dose-only effect, or another doubt; inactive = no such curve, though single readings can be large or run the other way.

SMILES	Pf growth 96h	Pf growth 48h	Cycloheximide cs	Shiga toxin inh
Cc1cccc(S(=O)(=O)Nc2nc3ccccc3nc2OC(C)C)c1	40.5%	16.9%	-2.0	-3.5
Cc1cccc(NC(=O)c2cccc(S(=O)(=O)N(C)c3ccccc3)c2)n1	13.1µM*	7.38µM*	.	.
CC(C)CC(COCc1cccc(Cl)c1)N1CCN(C(=O)c2cccc(C(F)(F)F)c2)CCC1=O (stereo not drawn)	10.4µM*	?	2.5	18.0
CN(C)C(=O)Nc1ccc(-n2nc(C(C)(C)C)oc2=O)c(Cl)c1	.	.	-1.8	-1.2
CCN(CC(=O)Nc1ccc(NC(C)=O)cc1)C(=O)CCCc1c[nH]c2ccccc12	?	-22.5%	.	.
CCCCNC(=O)c1cc2c(-c3ccc(Cl)cc3)nn(C)c2s1	?	.	-5.9	-7.6
COCC(=O)N1CCC(Oc2ccc(C(=O)NCCCC3CCCC3)cc2)CC1	7.38µM*	-1.2%	11.1	39.6
CCNC(=S)N(CCc1c(C)[nH]c2ccc(C)cc12)Cc1cccnc1	?	?	0.3	5.1
COc1c(Cl)cc(Cl)cc1C(=O)Nc1ccc(C(=O)O)cc1	-18.5%	11.5%	1.6	1.8
CCCCC1CCC(C(=O)N(CCOC)c2c(N)n(CC(C)C)c(=O)[nH]c2=O)CC1 (stereo not drawn)	-9.9%	12.0%	.	.
Cc1ccc(NC(=O)c2ccc(NS(=O)(=O)c3cccc4cccnc34)cc2)cc1	9.3%	-22.9%	-3.5	3.4
COCCCNC(=O)C1CCC(CNS(=O)(=O)c2ccc3c(c2)N(C(C)=O)CCO3)CC1 (stereo not drawn)	?	6.0%	-1.5	7.6
O=C(NCC(c1ccc(F)cc1)N1CCOCC1)c1cccc(Br)c1 (stereo not drawn)	-7.6%	-3.5%	-0.7	-9.2
CC(=O)Nc1ccc(S(=O)(=O)Nc2nccs2)cc1	?	-1.1%	-2.5	-2.2
O=C(CCN1CCCCCC1)Nc1ccc2c(c1)OCCO2	24.6%	-14.6%	13.3	27.1
CC(=O)c1cccc(NC(=O)C(C)OC(=O)CCN=C2NS(=O)(=O)c3ccccc32)c1 (stereo not drawn)	?	9.1%	.	.
Cc1cc(C)nc(NN2C(=O)C=CC2=O)n1	3.3%	.	5.0	17.7
Cc1ccc(C(=O)Oc2oc(-c3ccco3)nc2C=Nc2ccc(Cl)cc2)cc1	23.1%	15.4%	35.8*	98.6*
CCCn1c(NC(=O)C2CCN(C(=O)c3ccc(F)cc3)CC2)nc2ccccc21	?	?	2.8	-21.5
COc1ccc(/C=C2/SC(=O)NC2=O)cc1	13.1µM*	73.0%	38.7*	52.4*
CC(C)(C)c1ccc(C(=O)N2CCCN(c3ccc([N+](=O)[O-])cn3)CC2)cc1	11.7µM*	?	4.2	-3.4
OCCNc1nc2ccccc2nc1NCCO	26.9%	49.3%	1.1	29.1
COc1ccccc1Nc1nc(N)nc(CCl)n1	-10.2%	?	20.8*	38.5*
CN(C)c1ccc(C(=O)OCC(=O)NCCNC(=O)COC(=O)c2ccc(N(C)C)cc2)cc1	111.6%	131.6%	30.3*	70.6*
O=C(c1c(F)cccc1F)N1CCCc2ccccc21	-11.4%	-11.7%	8.3	.
SMILES	Pf growth 96h	Pf growth 48h	Cycloheximide cs	Shiga toxin inh
CCOC(=O)c1sc(Nc2nc3ccc(OC)cc3s2)cc1C	?	?	41.2*	73.8*
CC(C)Oc1ccc(OCCSc2nc3ccccc3n2CC(=O)O)cc1	-10.2%	-23.4%	-2.4	.
Cc1ccc(C[n+]2cc(-c3ccc(Cl)cc3)n3c2CCC3)cc1	0.415µM*	1.04µM*	0.6	9.0
CCOC(=O)N1CCN([N+]([O-])=NOc2cc(O/N=[N+](\[O-])N(CC)CC)c([N+](=O)[O-])cc2[N+](=O)[O-])CC1	.	.	-3.0	-8.5
Cc1c(N(C)C(=O)C2CCCN2S(=O)(=O)c2ccccc2)c(=O)n(-c2ccccc2)n1C (stereo not drawn)	2.33µM*	1.3%	0.5	1.7
CCOc1ccc(/C=N/n2c(C3CCCCC3)n[nH]c2=S)cc1	?	?	-1.6	-6.3
CCc1nc(NCc2ccccc2)c(C#N)c2c1CCCC2	?	10.4µM*	-3.1	-7.0
CCn1ccnc1CNC(=O)c1ccc(OC2CCN(C(=O)COC)CC2)cc1	5.22µM*	13.5%	-3.6	-5.5
COc1ccc(Cl)cc1NC(=O)CSc1nc(Nc2ccccc2)nc(N2CCOCC2)n1	32.6%	-2.2%	-3.2	-10.8
O=C(CSCCO)Nc1ccc(C23CC4CC(CC(C4)C2)C3)cc1	51.0%	214.9%	24.4*	52.8*
O=c1c2ccccc2[nH]c(=S)n1CCCN1CCC(Cc2ccccc2)CC1	25.0%	-16.5%[0.00184 µM]	-4.2	-6.1
Nc1cccc2c1C(=O)N(C(=O)/C=C/c1cccc(F)c1)C2=O	25.3%	20.1%	34.3*	140.1*
O=C(O)CCCN1C(=O)/C(=C\c2ccco2)SC1=S	2.94µM*	-8.9%	-5.2	-12.4
COc1ccc(S(=O)(=O)Nc2ccccc2OC)cc1NC(=O)c1cc2ccccc2oc1=O	-9.9%	16.9%	38.4*	148.0*
CCSc1nnc(NC(=O)/C=C/c2ccco2)s1	?	102.6%	30.1*	116.7*
Cc1ccc(C(=O)/C=C/c2ccc3ncccc3c2)cc1	40.2%	-3.9%	48.5*	47.1*
O=C(Cc1nc2ccccc2[nH]1)c1ccc([N+](=O)[O-])cc1	2.94µM*	1.85µM*	29.0*	59.9*
COc1ccc(OC)c(NC(=O)CSc2nc3ccccc3c3nc4ccccc4n23)c1	?	0.828µM*	-2.8	30.8
CC(=O)c1ccc(N2CCN(C(=O)CCS(=O)(=O)c3ccc4c(c3)CCN4C(C)=O)CC2)cc1	?	13.1µM*	3.2	13.8
N#C/C(=C/c1ccc(C(=O)O)cc1)C(=O)Nc1ccccc1	12.5%	9.9%	7.3	-15.5
Cc1ccc(Nc2nc(CSc3nnnn3C)cs2)cc1	223.8%	173.1%	39.3*	42.3*
C[C@H](NC(=O)c1ccco1)C(=O)NCCc1ccc(S(N)(=O)=O)cc1	17.7%	9.3%	1.6	-11.2
COc1cc(NC(=O)c2cccc(Cl)c2)ccc1NC(=O)c1cccs1	30.2%	14.9%	16.5*	97.7
CC(C)(C)C1CCC(=O)N(CCC#N)CC1 (stereo not drawn)	47.2%	6.2%	-3.8	7.7
CCc1nc2ccccc2c(C(=O)Nc2ccc(F)cc2)c1C	?	34.1%	14.9	27.4
SMILES	Pf growth 96h	Pf growth 48h	Cycloheximide cs	Shiga toxin inh
CC1CCCN(C(=O)COC(=O)CNC(=O)c2ccc(Br)cc2)C1 (stereo not drawn)	1.5%	-2.4%	.	.
CCN1CCN(c2nnc(-c3ccc(C)cc3)c3ccccc23)CC1	30.8%	12.8%[0.00184 µM]	-3.2	-7.1
CCOC(=O)CN1C(=O)S/C(=C/c2cc(C)n(-c3ccccn3)c2C)C1=O	-56.8%	.	58.7*	68.9*
O=C(CSc1nc2ccccc2o1)c1ccccc1	-25.9%	141.1%	46.6*	+
CC1=NN(c2ccccc2)C(=O)C1/C=C1\NC(=S)NC1=O (stereo not drawn)	-46.6%	32.2%	-3.2	20.4
Cc1ccccc1C(=O)NCC(=O)Nc1ccc(C)c(S(=O)(=O)N2CCCCCC2)c1	?	-6.8%	10.2	-0.2
Cc1sc2c(c1C)CN(C(C)(C)C)CN2C(=O)c1ccccc1	10.6%	.	38.4*	91.0*
COc1ccc(S(=O)(=O)NCC(=O)N(CC2CCCO2)C(C(=O)NC2CCCC2)C(C)C)cc1 (stereo not drawn)	-16.7%	-5.2%	-7.4	5.0
CCOc1ccc(Br)cc1C1=NN(C(C)=O)C(c2ccc([N+](=O)[O-])s2)O1 (stereo not drawn)	?	9.28µM*	10.3	9.4
